In the library only some 1.8% were active in any assay of this set; here they are far more common.
Phagocytosis inh: inhibitors of macrophage phagocytosis. J774A.1 macrophage IgG-bead phagocytosis, imaging. hit rate 0.07% among 110,000. inhibition, % at 5 µM;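 active = inhibition above the mean of the plate negative controls plus 5 SD, cut at about 13% in these data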;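 note: phagocytic index as fraction of beads internalized from green versus red external bead signal; plate controls were DMSO negative control for no effect and cytochalasin-D positive control for full effect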
sdo1 growth: sdo1-depleted yeast growth rescue; hit rate 0.21% among 140,000; S. cerevisiae sdo1-depleted JHY4D growth rescue, OD600 30 h; hits give high values; pdr5 snq2 efflux-pump mutant strain; z-score at 10 µM; AID 817;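 active = z-score above 3 at both the 24 hr and the 30 hr optical density reads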;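 note: z-score against mean and SD of all compound wells on the same plate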
Measles CPE: protection of cells from measles virus; Measles virus-infected cells, CPE protection, absorbance; hit rate 1.5% among 140,000; protection (pct of control), % at 4 µM; in the data active = protection mostly above about 24%, no sharp cut-off; inactive = mostly below about 26%
SDO1 rescue DR: SDO1-depleted yeast growth rescue confirmation; hit rate 44% among 440; AID 949; shares compounds with sdo1 growth; S. cerevisiae JHY4D (SDO1-depleted) growth rescue, OD600, 30 h; hits give high values; efflux-deficient strain, SNQ2 and PDR5 mutated; OD recovery (test concentration not listed);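 active = yeast growth recovered at 30 hours, either rising with dose fitted slope above 0.001 or with average optical density gain above 0.07, some results past the limit were not filed as active; inactive = growth falling with dose or no effect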;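 note: gain in OD600 from 0 h to 30 h averaged across all seven doses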
An asterisk follows results filed as active; x = no result shown; [ ] = dose if it differs, or a comment.

SMILES | Phagocytosis inh | sdo1 growth | Measles CPE | SDO1 rescue DR
COc1ccc2c(c1)C(=NN)c1cc(OC)ccc1-2 | x | 0.61 | 32 | x
Cc1nn(C)c(C)c1CN(C)S(=O)(=O)c1ccc2ccccc2c1 | x | -0.7 | 47* | x
COc1cccc(C(=O)NC(=S)Nc2ccc(N(C)C)cc2)c1 | -5 | -0.18 | 8 | x
Cc1noc(NS(=O)(=O)c2ccc(N/C=C\C(=O)c3ccncc3)cc2)c1C | -1 | 0.56 | 1 | x
O=C(COC(=O)Cc1cccc(C(F)(F)F)c1)Nc1ccccc1 | -3 | 0.81 | 10 | x
Cc1ccc(SCC(=O)NC(C)(C)C)cc1 | 0 | 0.84 | 12 | x
Nc1nc(NC(=O)c2ccco2)nn1-c1ccccc1 | 0 | 3.1* | 15 | 0.048
O=C(CSc1nnc(-c2ccco2)o1)c1ccccc1 | 2 | 1.2 | 20 | 0.035
CCCCCCCC#Cc1ccccc1/C=N/S(=O)c1ccc(C)cc1 (configuration not stated) | x | 13* | 4 | 0.067
COc1ccc(NC(C)=O)cc1NC(=O)CCn1c(=O)sc2ccccc21 | x | 1.5 | 11 | x
CC1CCCCN1C(=O)c1cc(Cl)ccc1[N+](=O)[O-] (configuration not stated) | 0 | 1 | 9 | x
O=C(NCc1cccnc1)C1CCN(C(=O)c2ccc(Cl)cc2Cl)CC1 | 0 | -0.66 | 35* | x
CCCCNC(=O)[C@H](Cc1c[nH]c2ccccc12)NC(=O)c1ccccc1Cl | -2 | 0.21 | 2 | x
Cc1cc(N2CCN(C(=O)c3ccco3)CC2)n2nc(C)nc2n1 | x | 0.58 | 5 | x
COc1cc2cnc(Cl)nc2cc1OC | -3 | -0.11 | 7 | x
CC(=O)Nc1ccc(/C(C)=N/NS(=O)(=O)c2ccccc2)cc1 | x | 1.1 | 4 | x
O=C1CC(N(Cc2cccs2)C(=O)Nc2ccccc2)C(=O)N1c1ccc(Cl)cc1 (configuration not stated) | -4 | -1.3 | 16 | x
O=C1C2CCCN2C(c2ccc(Cl)cc2)N1c1nccs1 (configuration not stated) | x | 0.76 | 7 | x
Cc1cccc(OCCn2c(S(=O)(=O)O)nc3ccccc32)c1 | 3 | 1 | 4 | x
Cc1ccc(NC(=O)CCC(=O)OCC(F)(F)C(F)F)cc1 | -2 | 0.54 | 3 | x
COc1ccc(OC)c([C@@H]2OCCC=C[C@H]2C)c1 | x | -0.01 | 3 | x
Cc1[nH]c(=O)c(C(=O)/C=C/c2ccccc2F)c2c1CCCC2 | x | -1.2 | 7 | x
CCCn1c(SCC(=O)N2CCCC2)nc2c1c(=O)n(C)c(=O)n2C | -1 | 1.1 | 3 | x
CCCC(=O)c1c[nH]c(C(=O)NCc2ccco2)c1 | x | 0.58 | 5 | x
CCCOc1ccc2cc(-c3ccccn3)c(=O)oc2c1 | -3 | -0.55 | 20 | x
SMILES | Phagocytosis inh | sdo1 growth | Measles CPE | SDO1 rescue DR
O=c1oc2ccccc2c2nccnc12 | -4 | 5.4* | 7 | 0.043
CN1CCN(c2ccc(Cl)cc2NC(=O)c2ccc(S(=O)(=O)N(C)C)cc2)CC1 | -1 | 4.3* | 11 | 0.045
Cc1cccc2nc(CSc3nc4cc([N+](=O)[O-])ccc4s3)cn12 | -11 | -0.62 | 2 | x
Cc1nc(-c2cccnc2)sc1C(=O)Nc1ccc(F)cc1F | x | 0.43 | 25 | x
CC[n+]1c(/C=C/Nc2ccccc2)sc2ccccc21 | -2 | 0.84 | 4 | x
O=C(COC(=O)Cc1cccs1)Nc1ccccc1 | 0 | 1.3 | 24 | 0.034*
CCOC(=O)N1CCC(N2C(=O)c3ccccc3C2Nc2ccccc2)CC1 (configuration not stated) | 0 | 0.83 | 4 | x
Cc1[nH]c2ccccc2c1C(=O)CN1CCN(C2CCCCC2)CC1 | 2 | 9.1* | 3 | 0.045
COc1nc(OC)nc(N2CCC(C(=O)NCC3CCCCC3)CC2)n1 | 0 | 0.07 | 4 | x
CCOC(=O)C(=CNc1cccc(C)c1C)C(=O)OCC | x | -0.06[12.7 µM] | 1 | x
COc1cc(/C=N/NC(=O)CN2CCOCC2)ccc1OCc1ccccc1 | -5 | -0.1 | 25 | x
COc1ccc(CC(NC(C)=O)C(=O)NC2CCN(S(=O)(=O)c3cccc4ccccc34)CC2)cc1OC (configuration not stated) | -1 | 2.1 | 2 | 0.097*
Nc1nc(-c2ccco2)c(-c2ccco2)s1 | 0 | 13* | 29 | 0.071*
CCC1(C)Cc2ccccc2-c2nc(NCCCO)n(-c3ccccc3)c(=O)c21 (configuration not stated) | 0 | 5.8* | 2 | 0.074
CC(C)OC(=O)CCNc1n[nH]c(=O)[nH]c1=O | -1 | 0.12 | 8 | x
CC1=NN(C(=O)c2ccc(Cn3cc([N+](=O)[O-])cn3)cc2)C(O)(C(F)(F)F)C1 (configuration not stated) | -5 | 1 | 8 | x
CN1CCC2(CC1)N=C(c1ccc(F)cc1)C(=S)N2C(=O)c1ccc(C(C)(C)C)cc1 | -7 | -0.99 | 9 | x
CC12CCC(C(=O)N(NC(=O)c3ccc(O)cc3)C1=O)C2(C)C (configuration not stated) | x | 0.65 | 6 | x
O=C(CSc1ncnc2sc3c(c12)CCCC3)c1ccccc1 | x | -1.1 | 7 | x
O=C(Nc1ccc(S(=O)(=O)N2CCCCCC2)cc1)c1ccco1 | 0 | 1.4 | 11 | 0.07
O=C1NC(=Nc2cccc(Cl)c2)SC1Cc1cccc(Cl)c1Cl (configuration not stated) | -1 | -0.78 | 3 | x
Cc1cc(N2CCOCC2)nc(SCC(=O)c2ccccc2)n1 | 0 | 0.31 | 9 | 0.085*
CN1CCN(CC(=O)Nc2ccc(OCc3ccccc3)cc2)CC1 | 0 | 4.4* | 27 | 0.055
CCN=C1S/C(=C\c2cn(CC)c3ccccc23)C(=O)N1CC | -3 | 7.9* | 15 | 0.092*
CCn1c(SCC(=O)NCc2cccs2)nnc1-c1ccncc1 | -1 | 0.07 | 12 | x
SMILES | Phagocytosis inh | sdo1 growth | Measles CPE | SDO1 rescue DR
CCC(C)c1ccc(O)c(NC(=O)c2cncc(Br)c2)c1 (configuration not stated) | -1 | -0.84 | 3 | x
CC(=O)Nc1ccc(S(=O)(=O)Nc2nccc(/C=C/c3ccc(Cl)cc3)n2)cc1 | -8 | 0.81 | 22 | x
Cc1occc1C(=O)NNC1=CC(=O)CC(C)(C)C1 | 2 | 1.5 | 6 | x
COc1ccccc1NC(=O)c1sc(NC(=O)c2ccco2)c(C#N)c1C | -1 | -1 | 7 | x
COc1ccc(CC(NC(C)=O)C(=O)NC2CCN(S(=O)(=O)c3ccccc3)CC2)cc1OC (configuration not stated) | 0 | 0.33 | 7 | x
COc1cccc(OC)c1C(=O)NN1CCCCC1 | -1 | 0.73 | 35* | x
O=C(CCCOc1ccc(Cl)cc1Cl)N/N=C/c1cccc([N+](=O)[O-])c1 | 2 | 1.3 | 12 | 0.059
CN1CCN(c2ccc(S(=O)(=O)N3CCCCC3)cc2NC(=O)c2ccc3ccccc3c2)CC1 | -1 | -0.72 | 13 | x
CCCc1nc2ccccc2c(=O)n1N | -2 | 3.6* | 7 | 0.058
c1cc(CNCCCN2CCOCC2)ccn1 | x | 0.08 | 11 | x
CC1(C)CC(=O)C=C(Nc2ccc(S(N)(=O)=O)cc2)C1 | -4 | 0.6 | 9 | x
